About 83,000 compounds went through this panel and 20% of them were active in at least one assay; those are over-represented in the sample as a whole.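 Compound tested at a single concentration for 48 hours in 96-well plates; a percent growth value below 10 was scored as active.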 A number with no mark means an inactive call. Calls of active or inactive are those of the source.
Columns and labels:
Test in all cases: NCI-60 one-dose screen, 48 h (100 = growth as untreated, 0 = no growth, -100 = all killed)
SK-MEL-2 melanoma = conditions: 10 µM unless noted
EKVX NSCLC = conditions: 10 µM unless noted
SN12C renal = conditions: 10 µM unless noted
UO-31 renal = conditions: 10 µM unless noted
TK-10 renal = conditions: 10 µM unless noted
ACHN renal = conditions: 10 µM unless noted
CAKI-1 renal = conditions: 10 µM
A498 renal = conditions: 10 µM unless noted
CCRF-CEM leukemia = conditions: 10 µM unless noted
MOLT-4 leukemia = conditions: 10 µM unless noted

Row | Compound | growth (SK-MEL-2 melanoma) | growth (EKVX NSCLC) | growth (SN12C renal) | growth (UO-31 renal) | growth (TK-10 renal) | growth (ACHN renal) | growth (CAKI-1 renal) | growth (A498 renal) | growth (CCRF-CEM leukemia) | growth (MOLT-4 leukemia)
1 | O=C1NC(=O)/C(=C/c2ccc(OCc3cc4ccccc4nc3Cl)cc2)S1 | 112% | 99.3% | 95.9% | 80.6% | 110% | 92.8% | 97.1% | 100% | 88.9% | 101%
2 | Nc1nc(N)c2c(n1)NC(c1ccccc1)CC(c1ccc(Nc3nc(NCCO)nc(Nc4ccc(Cl)cc4)n3)cc1)=N2 (centres undefined) | 71.9% | 92.6% | 49.4% | 43.9% | 63.7% | 70.2% | 61% | 71.3% | -11.2% (active) | 1.48% (active)
3 | N#C/C(=C\c1ccc(-c2ccc(F)cc2)o1)C(=O)Nc1ncc(Cc2ccc(Cl)cc2Cl)s1 | 68.9% | 9.87% (active) | -37.5% (active) | 2.72% (active) | -4.43% (active) | 8.96% (active) | 14.2% | 72.1% | 4.62% (active) | 30.8%
4 | CC[C@]12C=CCN3CC[C@]4(C(=C(C(=O)OC)C1)Nc1cc5c(cc14)[C@@H]1[C@H](O5)[C@@H](O)[C@@]4(CC)CC(C(=O)OC)=C5Nc6cc(OC)ccc6[C@@]56CCN1[C@@H]46)[C@@H]32 | 32.1% | 19.1% | 16.4% | 11.9% | 14.1% | -42.5% (active) | 2.12% (active) | -65.9% (active) | 5.92% (active) | 
5 | O=C(Nc1ccc(-c2nc(-c3cccc(O)c3)c(-c3ccnc(Br)c3)[nH]2)cc1)c1ccccc1 | 10.3% | 26.7% | 35% | 1.13% (active) | 49% | 16.5% | 11.3% | -11.4% (active) | 3.66% (active) | -15.8% (active)
6 | O=C(Nc1cccc(-c2nc(-c3ccc(NC(=O)c4cccs4)cc3Cl)no2)c1)Nc1ccc(NC(=O)C2CC2)c(C(F)(F)F)c1 | -50.2% (active) | -34.2% (active) | -51.8% (active) | -23.6% (active) | -28.2% (active) | 0.236% (active) | -67.7% (active) | -89% (active) | 6.43% (active) | -4.78% (active)
7 | Cn1c(SC(C(=O)Nc2ccc(F)cc2)c2ccccc2)nc2ccccc2c1=O (centres undefined) | 104% | 100% | 99.1% | 88.1% | 99.1% | 109% | 99.3% | 98.8% | 102% | 101%
8 | COc1cc(/C=C/C(=O)c2ccc(NC(=O)CSc3nnc(-c4ccc5nc(-c6ccccc6)[nH]c5c4)o3)cc2)cc(OC)c1OC | 105% | 99% | 90.8% | 89.4% | 137% | 101% | 105% | 84.4% | 37.5% | 65%
9 | CCCC(=O)NC(c1cccnc1)c1cc(Cl)c2cccnc2c1O (centres undefined) | 42.7% | 24% | 44.4% | 22.3% | 47.6% | 20.5% | 34.6% | 89.9% | 25% | 30.3%
10 | COc1cc2cc(Oc3ccc(NC(=O)Nc4cccc(C(F)(F)F)c4)cc3)c(C)nc2cc1OCCN(C)C | 111% | 92.9% | 92.3% | 89.8% | 110% | 97.3% | 89.9% | 106% | 71.4% | 80.5%
11 | C#CCOc1ccc(/C=N/Nc2nc(-c3cc(Cl)ccc3Cl)cs2)cc1 | 113% | 73.6% | 88.7% | 68.5% | 148% | 97.8% | 77.1% | 83.6% | 94.7% | 86.3%
12 | CN1C(=O)N(C)C2C1NN=c1s/c(=C\c3ccccn3)c(=O)n12 (centres undefined) | 103% | 99.4% | 98.8% | 91.3% | 104% | 104% | 100% | 105% | 101% | 107%
13 | O=C(CCCCCCN1CC(=O)N2[C@@H](c3ccccc3)c3[nH]c4ccccc4c3C[C@H]2C1=O)NO | 68.4% | 84.3% | 78.4% | 57.1% | 69.4% | 87.3% | 65.5% | 87.1% | 24.5% | 20.9%
14 | Nc1ccc(-c2nnc(SCc3ccc(O)c4ncccc34)n2-c2ccccc2)cc1 | 12.4% | 30% | 5.29% (active) | 4.44% (active) | 25.3% | 12.4% | 12.9% | 15.8% | 20.7% | 29.5%
15 | Nc1ccc(-c2nnc(SCc3ccc(O)c4ncccc34)o2)cc1 | 3.45% (active) | -5.86% (active) | 6.01% (active) | -12.5% (active) | 1.68% (active) | 2.17% (active) | 4.38% (active) | -40.1% (active) | 5.03% (active) | 5.7% (active)
16 | O=C(/C=C/c1cccc(O)c1)c1ccc(O)cc1 | 107% | 98.4% | 65.6% | 72.6% | 98.3% | 75.1% | 65.3% | 114% | 37% | 91.7%
17 | CCOC(=O)c1nn(-c2ccccc2)c(=O)c2c(N)c(C#N)c(-c3cccs3)cc12 | 98.4% | 83.9% | 75.1% | 50.9% | 115% | 54.4% | 62.8% | 102% | 99.5% | 97%
18 | O=C1/C(=C/c2ccccc2[N+](=O)[O-])Oc2ccc(O)cc21 | 75% | 69.8% | 30.9% | 21.4% | 99.1% | 2.35% (active) | 48.3% | 87.3% | -2.68% (active) | 6.41% (active)
19 | Cc1[nH]nc2ccc(-c3nc4cnc(N5CCN(C)CC5)cn4c3Nc3ccc(F)cc3Br)cc12 | 91.1% | 86.1% | 29.9% | 50.4% | 65% | 48.3% | 21% | 82.3% | 3.21% (active) | 39.4%
20 | CC1COc2c(N3CCN(C)CC3)c(F)cc3c(=O)c(C(=O)N/N=C/c4cc[nH]c4)cn1c23 (centres undefined) | 83.5% | 33.3% | 49.3% | 54% | 87.8% | 43.8% | 47.6% | 40.6% | -35.9% (active) | 9.4% (active)
21 | CC(=O)Nc1ccc(NC(=O)Nc2cccc(-c3nc(-c4ccc(NC(=O)c5cccs5)cc4Cl)no3)c2)cc1C(F)(F)F | -61.4% (active) | -35.9% (active) | -64.5% (active) | 14.4% | -32.7% (active) | 3.84% (active) | -73.2% (active) | -87.9% (active) | 6.64% (active) | -0.998% (active)
22 | COc1cc2cc(Oc3ccc(NC(=O)Nc4cc(C(F)(F)F)cc(C(F)(F)F)c4)cc3)c(C)nc2cc1OCCN(C)C | 113% | 106% | 100% | 89.5% | 109% | 107% | 93.4% | 113% | 110% | 107%
23 | O=c1c2ccccc2nc(COc2ccccc2)n1/N=C/C=C/c1ccccc1 | 94.5% | 86.2% | 87.6% | 89.8% | 106% | 96.8% | 103% | 98.6% | 84.3% | 97.1%
24 | Oc1ccc(-c2nnc(SCc3ccc(O)c4ncccc34)o2)cc1 | 17% | 15.6% | 6.09% (active) | -5.74% (active) | 13.6% | 3.36% (active) | 3.35% (active) | -8.21% (active) | 12.1% | 16.5%
25 | COc1ccc(/C=N/Nc2nc(Nc3ccccc3)nc(Nc3ccc(S(N)(=O)=O)cc3)n2)cc1 | 68.9% | 88.5% | 80.2% | 77.9% | 107% | 75.2% | 76% | 61.7% | 45.9% | 44.5%
26 | CCOC(=O)Nc1cccc(-n2cnc3cc(-c4ccc(O)cc4)ccc32)c1 | 15.8% | 42.7% | 31.2% | 26.4% | 57.1% | 19.9% | 33% | -25.1% (active) | 24.5% | 10.6%

From PubChem BioAssay (NCI)
